Activity calls are given as the source filed them. The rule behind the calls is not given here.

The target in the assay is Thyrotropin receptor (Homo sapiens) (UniProt P16473). Briefly: qHTS for antagonists of the Thyroid Stimulation Hormone Receptor: Hit Validation for Inverse Agonism. The conditions noted are these: active compounds read high. The source says: The thyroid-stimulating hormone receptor (TSHR) is a member of the 7 trans-membrane-spanning receptor (7TMR) family of cell surface receptors. TSHR-mediated hyperthyroidism is important in thyroid pathology. The development of small molecule antagonists of TSHR may lead to therapeutic approaches for TSHR-mediated hyperthyroidism caused by constitutively activating mutations or stimulating auto-antibodies associated with Graves' disease. Graves' disease is the leading cause of hyperthyroidism and is caused by autoantibodies that stimulate TSHR (TsAbs) causing thyroid growth and unregulated overproduction of thyroid hormones and existing treatments have liabilities (agranulocytosis). In addition, TSHRs are known to be expressed in multiple extrathyroidal tissues including bone, brain, kidney, testis, fat and cells of the immune system but the role of the TSHR in these tissues is not clear. Therefore, TSHR antagonists/inverse agonists could be used as probes of extrathyroidal TSHR function. Finally, TSHR inverse agonists, which are a subclass of antagonists that inhibit agonist-independent (or basal or constitutive) TSHR signaling, could be used to inhibit TSH-independent signaling in patients with recurrent or metastatic thyroid cancer who are receiving thyroid hormone to suppress TSH. […]
Chain of Thyrotropin receptor (Homo sapiens) (P16473 whole entry, looked up): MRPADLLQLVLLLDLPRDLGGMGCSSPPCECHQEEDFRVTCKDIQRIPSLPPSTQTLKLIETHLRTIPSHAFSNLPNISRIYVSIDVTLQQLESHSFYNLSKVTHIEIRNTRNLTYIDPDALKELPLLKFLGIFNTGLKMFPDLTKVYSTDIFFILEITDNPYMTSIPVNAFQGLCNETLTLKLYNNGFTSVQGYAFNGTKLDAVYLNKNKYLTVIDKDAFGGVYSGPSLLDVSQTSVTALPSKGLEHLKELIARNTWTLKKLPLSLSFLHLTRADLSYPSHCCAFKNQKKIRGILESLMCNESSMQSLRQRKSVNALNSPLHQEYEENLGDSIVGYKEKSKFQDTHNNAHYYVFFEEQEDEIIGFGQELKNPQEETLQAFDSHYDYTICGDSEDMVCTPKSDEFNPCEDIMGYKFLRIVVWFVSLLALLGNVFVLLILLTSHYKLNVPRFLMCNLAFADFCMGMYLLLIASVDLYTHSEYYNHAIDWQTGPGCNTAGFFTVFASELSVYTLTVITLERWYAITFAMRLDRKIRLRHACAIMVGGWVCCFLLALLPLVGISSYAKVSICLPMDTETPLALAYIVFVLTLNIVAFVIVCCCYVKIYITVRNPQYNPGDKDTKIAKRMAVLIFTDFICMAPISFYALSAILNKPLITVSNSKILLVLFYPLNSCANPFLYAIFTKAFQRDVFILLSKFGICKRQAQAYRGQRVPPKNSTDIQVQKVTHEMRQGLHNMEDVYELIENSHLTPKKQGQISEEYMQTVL
In general terms: Quantitative high-throughput screening tests each substance at several concentrations.
With `COC(=O)C1=C(c2ccc(-c3ccccc3)c(F)c2)C[C@@H]2CC[C@H]1N2C(=O)NCCOc1ccccc1`, the max inhibition was 75% (active).

For the origin of these results see PubChem BioAssay AID602442 (National Center for Advancing Translational Sciences (NCATS), 2012).
